# Experimental data taken from article PMC7862700, “An all-to-all approach to the identification of sequence-specific readers for epigenetic DNA modifications on cytosine”.
# Tests used:
# Test in all cases: DAPPL (digital affinity profiling via proximity ligation, sequencing); 10 mM Tris-HCl pH 7.5, 50 mM NaCl, 1 mM DTT, 4% glycerol, room temperature, 30 min; GST-TFs on glutathione beads, 16-mer random dsDNA library, 0.1% formaldehyde crosslink after washing; high values mean tight binding
# FEV = biological target: T1, FEV (Homo sapiens, UniProt Q99581 1-238); conditions: protein: recombinant; tags: N-terminal GST; dsDNA, one strand shown
# T1 sequence: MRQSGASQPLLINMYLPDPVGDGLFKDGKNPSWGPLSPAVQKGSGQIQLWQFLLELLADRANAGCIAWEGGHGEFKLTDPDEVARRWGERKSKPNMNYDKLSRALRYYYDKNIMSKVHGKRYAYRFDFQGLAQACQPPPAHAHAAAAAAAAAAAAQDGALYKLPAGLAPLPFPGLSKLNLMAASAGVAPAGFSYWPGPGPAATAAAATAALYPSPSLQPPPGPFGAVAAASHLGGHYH
# Summary of the method: (§1)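 Human transcription factors fused to GST were expressed in yeast, captured on glutathione beads, given DNA barcodes and pooled with a GST-only negative control. Pools were incubated with 200 nmole of a 16-mer random double-stranded DNA library in Tris/NaCl/DTT/glycerol buffer at room temperature for 30 min. They were then washed, crosslinked with 0.1% formaldehyde, proximity-ligated (BsaI/T4 ligase, 1 h, 37 °C), PCR-amplified and sequenced on an Illumina NextSeq500. Binding signal is each 6-mer's read frequency for a factor divided by its frequency for the GST control.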
# ETV5 = ETV5 (Homo sapiens, UniProt P41161 1-510); conditions: protein: recombinant; tags: N-terminal GST; dsDNA, one strand shown
# Sequence of ETV5 (P41161 whole entry): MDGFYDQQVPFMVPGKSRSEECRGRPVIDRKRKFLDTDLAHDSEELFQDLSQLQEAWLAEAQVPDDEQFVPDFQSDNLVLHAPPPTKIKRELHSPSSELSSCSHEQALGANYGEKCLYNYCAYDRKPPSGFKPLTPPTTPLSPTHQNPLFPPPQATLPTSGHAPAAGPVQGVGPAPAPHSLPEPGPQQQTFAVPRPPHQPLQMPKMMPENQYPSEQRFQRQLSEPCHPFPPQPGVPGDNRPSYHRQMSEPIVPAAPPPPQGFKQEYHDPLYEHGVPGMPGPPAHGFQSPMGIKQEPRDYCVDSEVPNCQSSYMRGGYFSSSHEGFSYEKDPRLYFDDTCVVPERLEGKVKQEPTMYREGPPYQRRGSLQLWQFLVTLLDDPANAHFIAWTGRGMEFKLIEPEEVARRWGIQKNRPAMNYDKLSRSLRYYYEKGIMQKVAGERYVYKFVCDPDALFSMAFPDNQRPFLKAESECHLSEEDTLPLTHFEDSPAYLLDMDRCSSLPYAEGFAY
# Summary of the method: as §1
# HSF1 = HSF1 (Homo sapiens, UniProt Q00613 1-529); conditions: protein: recombinant; tags: N-terminal GST; chain copies: 3; dsDNA, one strand shown
# Sequence of HSF1 (Q00613 whole entry): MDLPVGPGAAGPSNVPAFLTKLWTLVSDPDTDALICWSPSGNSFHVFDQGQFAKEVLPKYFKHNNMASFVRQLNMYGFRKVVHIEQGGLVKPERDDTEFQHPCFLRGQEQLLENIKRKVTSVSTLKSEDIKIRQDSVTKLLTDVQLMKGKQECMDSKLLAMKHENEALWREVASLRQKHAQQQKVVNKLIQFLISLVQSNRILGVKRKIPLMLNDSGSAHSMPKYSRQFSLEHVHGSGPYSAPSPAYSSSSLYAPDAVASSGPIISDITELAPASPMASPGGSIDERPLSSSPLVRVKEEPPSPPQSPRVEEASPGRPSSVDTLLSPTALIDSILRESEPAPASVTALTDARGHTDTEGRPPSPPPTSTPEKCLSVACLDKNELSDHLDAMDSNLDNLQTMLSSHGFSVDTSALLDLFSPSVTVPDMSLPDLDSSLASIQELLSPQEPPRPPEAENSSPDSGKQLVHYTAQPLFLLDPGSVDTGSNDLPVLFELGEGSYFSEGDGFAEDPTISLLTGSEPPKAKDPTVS
# Summary of the method: as §1
# SPIC = biological target: T2, SPIC (Homo sapiens, UniProt Q8N5J4 1-248); conditions: protein: recombinant; tags: N-terminal GST; dsDNA, one strand shown
# T2 sequence: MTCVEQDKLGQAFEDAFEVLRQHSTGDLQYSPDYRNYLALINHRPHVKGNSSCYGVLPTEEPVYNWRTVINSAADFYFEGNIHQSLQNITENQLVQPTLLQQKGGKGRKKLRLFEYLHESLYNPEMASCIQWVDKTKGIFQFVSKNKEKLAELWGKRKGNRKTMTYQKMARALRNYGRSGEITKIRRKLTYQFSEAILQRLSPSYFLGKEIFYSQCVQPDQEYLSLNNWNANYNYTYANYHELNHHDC
# Summary of the method: as §1
# ELF4 = ELF4 (Homo sapiens, UniProt Q99607 1-663); conditions: protein: recombinant; tags: N-terminal GST; dsDNA, one strand shown
# Sequence of ELF4 (Q99607 whole entry): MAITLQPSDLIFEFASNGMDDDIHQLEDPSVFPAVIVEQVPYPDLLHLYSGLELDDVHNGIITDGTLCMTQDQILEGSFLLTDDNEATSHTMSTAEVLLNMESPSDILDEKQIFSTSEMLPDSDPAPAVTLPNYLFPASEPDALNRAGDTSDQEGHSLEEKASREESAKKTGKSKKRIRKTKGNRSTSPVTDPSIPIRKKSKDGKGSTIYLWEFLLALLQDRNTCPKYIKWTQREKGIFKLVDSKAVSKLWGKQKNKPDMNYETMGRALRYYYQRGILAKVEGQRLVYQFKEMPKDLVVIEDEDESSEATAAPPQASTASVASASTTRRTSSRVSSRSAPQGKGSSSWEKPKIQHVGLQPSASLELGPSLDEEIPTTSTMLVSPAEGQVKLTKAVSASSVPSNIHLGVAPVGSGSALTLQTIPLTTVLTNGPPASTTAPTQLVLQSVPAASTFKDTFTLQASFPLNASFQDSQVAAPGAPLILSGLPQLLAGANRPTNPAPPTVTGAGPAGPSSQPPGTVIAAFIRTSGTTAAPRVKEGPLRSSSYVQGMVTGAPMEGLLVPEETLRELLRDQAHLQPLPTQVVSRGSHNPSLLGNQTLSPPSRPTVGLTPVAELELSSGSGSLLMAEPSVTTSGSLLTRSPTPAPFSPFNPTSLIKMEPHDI
# Summary of the method: as §1
# ELK4 = biological target: T3, ELK4 (Homo sapiens, UniProt P28324-2 1-405); conditions: protein: recombinant; tags: N-terminal GST; dsDNA, one strand shown
# T3 sequence: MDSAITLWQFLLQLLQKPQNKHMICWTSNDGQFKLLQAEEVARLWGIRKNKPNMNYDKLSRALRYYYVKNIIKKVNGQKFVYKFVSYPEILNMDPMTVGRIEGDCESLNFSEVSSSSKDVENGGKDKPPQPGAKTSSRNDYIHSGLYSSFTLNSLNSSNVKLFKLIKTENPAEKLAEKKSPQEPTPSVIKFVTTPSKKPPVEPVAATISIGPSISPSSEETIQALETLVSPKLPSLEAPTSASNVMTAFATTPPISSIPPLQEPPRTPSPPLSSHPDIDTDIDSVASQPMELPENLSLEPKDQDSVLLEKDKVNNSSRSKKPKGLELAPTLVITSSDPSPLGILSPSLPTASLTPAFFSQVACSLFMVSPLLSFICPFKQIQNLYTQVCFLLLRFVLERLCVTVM
# Summary of the method: as §1
# ETV2 = biological target: T4, ETV2 (Homo sapiens, UniProt O00321 1-342); conditions: protein: recombinant; tags: N-terminal GST; dsDNA, one strand shown
# T4 sequence: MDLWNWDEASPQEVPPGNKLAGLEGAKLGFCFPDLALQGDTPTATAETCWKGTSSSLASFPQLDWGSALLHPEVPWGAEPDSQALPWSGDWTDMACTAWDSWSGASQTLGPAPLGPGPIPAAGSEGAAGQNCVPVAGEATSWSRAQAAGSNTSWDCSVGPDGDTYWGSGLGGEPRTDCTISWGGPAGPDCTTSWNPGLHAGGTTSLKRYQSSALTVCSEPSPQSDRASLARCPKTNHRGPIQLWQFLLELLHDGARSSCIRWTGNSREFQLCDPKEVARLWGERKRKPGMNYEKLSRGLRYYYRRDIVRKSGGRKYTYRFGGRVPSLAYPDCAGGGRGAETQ
# Summary of the method: as §1
# ELF3 = biological target: T5, ELF3 (Homo sapiens, UniProt P78545 1-371); conditions: protein: recombinant; tags: N-terminal GST; dsDNA, one strand shown
# T5 sequence: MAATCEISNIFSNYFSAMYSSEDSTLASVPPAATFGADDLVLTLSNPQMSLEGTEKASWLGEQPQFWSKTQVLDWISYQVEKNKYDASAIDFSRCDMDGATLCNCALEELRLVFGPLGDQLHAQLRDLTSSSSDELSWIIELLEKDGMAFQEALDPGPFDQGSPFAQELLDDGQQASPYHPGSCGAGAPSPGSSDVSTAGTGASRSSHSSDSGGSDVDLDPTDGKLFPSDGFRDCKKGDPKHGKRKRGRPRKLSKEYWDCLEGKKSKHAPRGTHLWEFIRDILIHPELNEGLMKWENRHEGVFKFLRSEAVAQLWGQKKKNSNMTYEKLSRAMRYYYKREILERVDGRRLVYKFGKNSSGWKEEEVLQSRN
# Summary of the method: as §1
# CRX = CRX (Homo sapiens, UniProt O43186 1-299); conditions: protein: recombinant; tags: N-terminal GST; dsDNA, one strand shown
# Sequence of CRX (O43186 whole entry): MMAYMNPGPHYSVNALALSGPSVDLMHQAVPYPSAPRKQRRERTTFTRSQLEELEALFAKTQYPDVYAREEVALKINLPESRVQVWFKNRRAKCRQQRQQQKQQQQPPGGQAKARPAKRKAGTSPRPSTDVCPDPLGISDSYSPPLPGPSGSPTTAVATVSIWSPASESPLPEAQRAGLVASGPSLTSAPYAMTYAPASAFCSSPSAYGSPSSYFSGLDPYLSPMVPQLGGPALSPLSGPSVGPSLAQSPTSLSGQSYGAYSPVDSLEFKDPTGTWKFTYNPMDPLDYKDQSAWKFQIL
# Summary of the method: as §1
# ETV1 = ETV1 (Homo sapiens, UniProt P50549 1-477); conditions: protein: recombinant; tags: N-terminal GST; dsDNA, one strand shown
# Sequence of ETV1 (P50549 whole entry): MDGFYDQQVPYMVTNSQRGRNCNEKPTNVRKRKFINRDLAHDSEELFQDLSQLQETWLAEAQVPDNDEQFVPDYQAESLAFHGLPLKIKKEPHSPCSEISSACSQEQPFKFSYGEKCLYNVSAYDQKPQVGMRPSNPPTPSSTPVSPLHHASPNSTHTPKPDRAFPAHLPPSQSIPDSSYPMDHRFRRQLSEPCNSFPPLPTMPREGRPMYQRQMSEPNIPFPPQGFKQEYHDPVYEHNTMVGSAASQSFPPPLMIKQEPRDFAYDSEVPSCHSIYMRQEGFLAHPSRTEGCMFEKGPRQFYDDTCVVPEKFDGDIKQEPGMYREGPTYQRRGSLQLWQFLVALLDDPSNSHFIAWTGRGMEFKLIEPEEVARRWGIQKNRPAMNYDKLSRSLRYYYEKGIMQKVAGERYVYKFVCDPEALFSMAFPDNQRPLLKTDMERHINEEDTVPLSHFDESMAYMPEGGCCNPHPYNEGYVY
# Summary of the method: as §1
# ERF = biological target: T6, ERF (Homo sapiens, UniProt P50548 1-548); conditions: protein: recombinant; tags: N-terminal GST; dsDNA, one strand shown
# T6 sequence: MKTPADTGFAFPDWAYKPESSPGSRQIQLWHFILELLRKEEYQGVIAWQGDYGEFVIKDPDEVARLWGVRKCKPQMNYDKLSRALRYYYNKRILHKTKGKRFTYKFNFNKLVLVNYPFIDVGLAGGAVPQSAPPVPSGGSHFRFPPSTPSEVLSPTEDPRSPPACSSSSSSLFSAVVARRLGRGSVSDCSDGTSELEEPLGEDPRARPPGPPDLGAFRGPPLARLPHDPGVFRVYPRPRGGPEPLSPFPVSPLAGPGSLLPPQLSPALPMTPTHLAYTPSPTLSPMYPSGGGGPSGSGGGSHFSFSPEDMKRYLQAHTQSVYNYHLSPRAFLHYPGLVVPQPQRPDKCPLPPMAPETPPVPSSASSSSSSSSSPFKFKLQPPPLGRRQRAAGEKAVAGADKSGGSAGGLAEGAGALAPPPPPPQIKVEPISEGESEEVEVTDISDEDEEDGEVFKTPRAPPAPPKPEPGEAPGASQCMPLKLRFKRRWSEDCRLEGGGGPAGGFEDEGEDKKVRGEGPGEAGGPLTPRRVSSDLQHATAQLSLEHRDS
# Summary of the method: as §1
# ETV3L = biological target: T7, ETV3L (Homo sapiens, UniProt Q6ZN32 1-361); conditions: protein: recombinant; tags: N-terminal GST; dsDNA, one strand shown
# T7 sequence: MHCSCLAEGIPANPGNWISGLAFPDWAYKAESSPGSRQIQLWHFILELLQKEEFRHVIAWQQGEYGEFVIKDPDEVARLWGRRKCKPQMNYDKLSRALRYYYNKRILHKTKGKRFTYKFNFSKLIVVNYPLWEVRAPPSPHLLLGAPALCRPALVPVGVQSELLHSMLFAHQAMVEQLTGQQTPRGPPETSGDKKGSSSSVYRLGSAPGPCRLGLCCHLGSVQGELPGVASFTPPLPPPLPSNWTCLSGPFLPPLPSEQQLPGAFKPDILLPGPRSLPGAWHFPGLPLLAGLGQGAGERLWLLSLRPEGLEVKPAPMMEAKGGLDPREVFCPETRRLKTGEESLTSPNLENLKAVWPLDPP
# Summary of the method: as §1
# ETS2 = biological target: T8, ETS2 (Homo sapiens, UniProt P15036 1-469); conditions: protein: recombinant; tags: N-terminal GST; dsDNA, one strand shown
# T8 sequence: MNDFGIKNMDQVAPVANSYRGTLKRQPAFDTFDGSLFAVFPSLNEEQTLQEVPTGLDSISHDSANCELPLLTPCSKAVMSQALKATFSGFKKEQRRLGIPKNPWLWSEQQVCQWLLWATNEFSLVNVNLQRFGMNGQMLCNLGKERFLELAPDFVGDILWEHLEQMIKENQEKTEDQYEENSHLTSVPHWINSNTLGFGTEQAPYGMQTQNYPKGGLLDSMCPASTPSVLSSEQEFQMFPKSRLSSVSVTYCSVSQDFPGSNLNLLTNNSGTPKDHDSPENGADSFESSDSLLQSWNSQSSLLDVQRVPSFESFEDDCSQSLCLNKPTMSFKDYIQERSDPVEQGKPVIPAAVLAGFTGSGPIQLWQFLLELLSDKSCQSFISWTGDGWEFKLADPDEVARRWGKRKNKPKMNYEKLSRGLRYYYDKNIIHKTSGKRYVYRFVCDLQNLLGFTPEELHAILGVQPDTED
# Summary of the method: as §1
# SPDEF = biological target: T9, SPDEF (Homo sapiens, UniProt O95238 1-335); conditions: protein: recombinant; tags: N-terminal GST; dsDNA, one strand shown
# T9 sequence: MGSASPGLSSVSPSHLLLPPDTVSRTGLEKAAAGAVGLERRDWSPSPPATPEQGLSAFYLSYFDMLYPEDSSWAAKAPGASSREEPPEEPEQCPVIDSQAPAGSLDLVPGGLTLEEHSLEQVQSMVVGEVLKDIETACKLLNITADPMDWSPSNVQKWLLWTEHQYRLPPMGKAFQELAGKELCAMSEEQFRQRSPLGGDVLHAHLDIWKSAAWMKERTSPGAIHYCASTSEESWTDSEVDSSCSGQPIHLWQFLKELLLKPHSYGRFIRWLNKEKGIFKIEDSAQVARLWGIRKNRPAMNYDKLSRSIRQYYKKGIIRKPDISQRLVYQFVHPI
# Summary of the method: as §1
# ETV7 = biological target: T10, ETV7 (Homo sapiens, UniProt Q9Y603 1-341); conditions: protein: recombinant; tags: N-terminal GST; dsDNA, one strand shown
# T10 sequence: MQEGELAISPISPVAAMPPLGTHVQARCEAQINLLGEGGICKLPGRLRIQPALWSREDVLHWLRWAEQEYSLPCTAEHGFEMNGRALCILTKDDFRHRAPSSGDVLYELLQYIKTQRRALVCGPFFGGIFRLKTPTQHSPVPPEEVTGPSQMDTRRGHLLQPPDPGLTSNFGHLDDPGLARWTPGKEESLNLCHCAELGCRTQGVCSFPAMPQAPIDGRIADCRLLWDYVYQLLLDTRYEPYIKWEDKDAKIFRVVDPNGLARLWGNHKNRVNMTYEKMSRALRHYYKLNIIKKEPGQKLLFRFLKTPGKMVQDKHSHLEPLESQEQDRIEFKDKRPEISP
# Summary of the method: as §1
# ELF5 = biological target: T11, ELF5 (Homo sapiens, UniProt Q9UKW6-2 1-255); conditions: protein: recombinant; tags: N-terminal GST; dsDNA, one strand shown
# T11 sequence: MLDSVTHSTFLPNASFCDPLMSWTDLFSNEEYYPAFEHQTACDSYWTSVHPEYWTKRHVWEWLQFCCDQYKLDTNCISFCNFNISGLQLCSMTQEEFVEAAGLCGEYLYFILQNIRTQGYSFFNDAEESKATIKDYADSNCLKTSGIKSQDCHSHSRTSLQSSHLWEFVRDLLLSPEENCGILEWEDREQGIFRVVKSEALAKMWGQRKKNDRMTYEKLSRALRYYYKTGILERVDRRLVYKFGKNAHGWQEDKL
# Summary of the method: as §1
# ETV3 = biological target: T12, ETV3 (Homo sapiens, UniProt P41162-2 1-143); conditions: protein: recombinant; tags: N-terminal GST; dsDNA, one strand shown
# T12 sequence: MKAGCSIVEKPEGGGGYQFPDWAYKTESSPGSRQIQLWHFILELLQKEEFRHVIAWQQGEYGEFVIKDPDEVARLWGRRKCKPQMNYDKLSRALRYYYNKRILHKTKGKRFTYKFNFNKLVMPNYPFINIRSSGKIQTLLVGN
# Summary of the method: as §1
# ETV6 = ETV6 (Homo sapiens, UniProt P41212 1-452); conditions: protein: recombinant; tags: N-terminal GST; dsDNA, one strand shown
# Sequence of ETV6 (P41212 whole entry): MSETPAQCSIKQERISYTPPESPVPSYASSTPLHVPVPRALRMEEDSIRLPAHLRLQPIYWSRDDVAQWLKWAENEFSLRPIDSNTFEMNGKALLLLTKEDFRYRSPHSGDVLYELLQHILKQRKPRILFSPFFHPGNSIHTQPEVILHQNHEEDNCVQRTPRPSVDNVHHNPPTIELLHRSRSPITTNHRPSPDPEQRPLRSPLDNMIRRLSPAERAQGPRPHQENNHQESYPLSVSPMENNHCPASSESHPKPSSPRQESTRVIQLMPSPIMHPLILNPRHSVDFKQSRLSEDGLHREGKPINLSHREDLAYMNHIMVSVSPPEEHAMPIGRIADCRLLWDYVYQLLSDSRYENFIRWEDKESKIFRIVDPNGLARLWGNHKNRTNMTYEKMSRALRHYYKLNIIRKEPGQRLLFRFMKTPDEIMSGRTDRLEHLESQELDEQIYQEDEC
# Summary of the method: as §1
sequence,measurement,setting,value
CCTAAG,binding signal,FEV,"1.14 fold enrichment (6-mer frequency, TF over GST control)"
same,binding signal,ETV5,"1.2 fold enrichment (6-mer frequency, TF over GST control)"
same,binding signal,HSF1,"1.35 fold enrichment (6-mer frequency, TF over GST control)"
same,binding signal,SPIC,"1.14 fold enrichment (6-mer frequency, TF over GST control)"
same,binding signal,ELF4,"1.26 fold enrichment (6-mer frequency, TF over GST control)"
same,binding signal,ELK4,"1.27 fold enrichment (6-mer frequency, TF over GST control)"
same,binding signal,ETV2,"1.08 fold enrichment (6-mer frequency, TF over GST control)"
same,binding signal,ELF3,"1.09 fold enrichment (6-mer frequency, TF over GST control)"
same,binding signal,CRX,"1.85 fold enrichment (6-mer frequency, TF over GST control)"
same,binding signal,ETV1,"1.09 fold enrichment (6-mer frequency, TF over GST control)"
same,binding signal,ERF,"1.11 fold enrichment (6-mer frequency, TF over GST control)"
same,binding signal,ETV3L,"1.12 fold enrichment (6-mer frequency, TF over GST control)"
same,binding signal,ETS2,"1.09 fold enrichment (6-mer frequency, TF over GST control)"
same,binding signal,SPDEF,"1.08 fold enrichment (6-mer frequency, TF over GST control)"
same,binding signal,ETV7,"1.09 fold enrichment (6-mer frequency, TF over GST control)"
same,binding signal,ELF5,"1.11 fold enrichment (6-mer frequency, TF over GST control)"
same,binding signal,ETV3,"1.06 fold enrichment (6-mer frequency, TF over GST control)"
same,binding signal,ETV6,"1.11 fold enrichment (6-mer frequency, TF over GST control)"
